{"source": "the OligoGym collection", "assay_in_all_cases": "pooled miR-30 sensor sort-seq; sequence = guide strand", "details_in_all_cases": "shRNA", "key": {"SCGB1D4": {"target": "SCGB1D4"}, "SCAPER": {"target": "SCAPER"}, "SCG3": {"target": "SCG3"}, "SCAF4": {"target": "SCAF4"}, "SDHAF1": {"target": "SDHAF1"}, "SCN4A": {"target": "SCN4A"}, "SEC11C": {"target": "SEC11C"}, "SDR9C7": {"target": "SDR9C7"}}, "data": [{"sequence": "AAAGATATCTGATCGGTGCAGT", "values": [{"measurement": "sensor-assay potency score (higher = more potent)", "setting": "SCGB1D4", "result": 0.161}]}, {"sequence": "AAGTTTGGCAACTTGGAGGTTT", "values": [{"measurement": "sensor-assay potency score (higher = more potent)", "setting": "SCGB1D4", "result": -0.0937}]}, {"sequence": "TTGAGCATCTGTCTTCTCTAGC", "values": [{"measurement": "sensor-assay potency score (higher = more potent)", "setting": "SCAPER", "result": -0.0428}]}, {"sequence": "TTTATGATCCAATCCACTCTTA", "values": [{"measurement": "sensor-assay potency score (higher = more potent)", "setting": "SCG3", "result": -0.0664}]}, {"sequence": "TAGTTGATGAAGACCATCTGGA", "values": [{"measurement": "sensor-assay potency score (higher = more potent)", "setting": "SCG3", "result": 0.192}]}, {"sequence": "TTTCTTGAGATCGAGATCGGGG", "values": [{"measurement": "sensor-assay potency score (higher = more potent)", "setting": "SCAF4", "result": -0.563}]}, {"sequence": "TAACATTTTCTGCTACTGGGGC", "values": [{"measurement": "sensor-assay potency score (higher = more potent)", "setting": "SCAF4", "result": -0.447}]}, {"sequence": "TTCTTCATGACTCTTCTCTGAT", "values": [{"measurement": "sensor-assay potency score (higher = more potent)", "setting": "SCG3", "result": 0.0122}]}, {"sequence": "TAGTTTAGAAACAATCTTGTCA", "values": [{"measurement": "sensor-assay potency score (higher = more potent)", "setting": "SCG3", "result": 0.211}]}, {"sequence": "TTTTTAGTGAAGATCAGGGTGT", "values": [{"measurement": "sensor-assay potency score (higher = more potent)", "setting": "SCGB1D4", "result": 0.0112}]}, {"sequence": "TGATCTCAGAAGCAACAGCTGG", "values": [{"measurement": "sensor-assay potency score (higher = more potent)", "setting": "SCGB1D4", "result": -1.12}]}, {"sequence": "TATCTGATCGGTGCAGTGCTTC", "values": [{"measurement": "sensor-assay potency score (higher = more potent)", "setting": "SCGB1D4", "result": -0.707}]}, {"sequence": "TTCAATGAGAGTCGTTTCTTAA", "values": [{"measurement": "sensor-assay potency score (higher = more potent)", "setting": "SCGB1D4", "result": -0.987}]}, {"sequence": "TTCTTTATCACTGTCATCCTTT", "values": [{"measurement": "sensor-assay potency score (higher = more potent)", "setting": "SCAPER", "result": 0.0905}]}, {"sequence": "TTAATTTTTGTAAAACCTCTGC", "values": [{"measurement": "sensor-assay potency score (higher = more potent)", "setting": "SCG3", "result": -0.0676}]}, {"sequence": "TACTATTTGAACTACATGCTTA", "values": [{"measurement": "sensor-assay potency score (higher = more potent)", "setting": "SCAF4", "result": 0.0032}]}, {"sequence": "TAATCTTGTCTTCTTCTGCTTC", "values": [{"measurement": "sensor-assay potency score (higher = more potent)", "setting": "SCG3", "result": -0.063}]}, {"sequence": "TTTCAAGGTAGGAAACACCTTC", "values": [{"measurement": "sensor-assay potency score (higher = more potent)", "setting": "SCG3", "result": 0.087}]}, {"sequence": "TTTCAATGAGAGTCGTTTCTTA", "values": [{"measurement": "sensor-assay potency score (higher = more potent)", "setting": "SCGB1D4", "result": 0.178}]}, {"sequence": "ATTAAGTTTGGCAACTTGGAGG", "values": [{"measurement": "sensor-assay potency score (higher = more potent)", "setting": "SCGB1D4", "result": -1.05}]}, {"sequence": "TTTAATAGCAGCTTTAGTGATG", "values": [{"measurement": "sensor-assay potency score (higher = more potent)", "setting": "SCAF4", "result": -0.529}]}, {"sequence": "TTACATTCGACCACACTCTGAT", "values": [{"measurement": "sensor-assay potency score (higher = more potent)", "setting": "SCAPER", "result": 0.939}]}, {"sequence": "TAGTAGAGTCATAATCATCGAT", "values": [{"measurement": "sensor-assay potency score (higher = more potent)", "setting": "SCG3", "result": 0.0703}]}, {"sequence": "TTTTCTTCCATCATCCTGCGTC", "values": [{"measurement": "sensor-assay potency score (higher = more potent)", "setting": "SCAPER", "result": 0.186}]}, {"sequence": "ATAATCTGCAAGGACATCGTTC", "values": [{"measurement": "sensor-assay potency score (higher = more potent)", "setting": "SCAPER", "result": -0.342}]}, {"sequence": "TTCATCTGGAACATAAACCGTC", "values": [{"measurement": "sensor-assay potency score (higher = more potent)", "setting": "SCAPER", "result": 0.155}]}, {"sequence": "AATAAGAAGACTGTGATCTCAG", "values": [{"measurement": "sensor-assay potency score (higher = more potent)", "setting": "SCGB1D4", "result": 0.355}]}, {"sequence": "TCTTAAAAGATATCTGATCGGT", "values": [{"measurement": "sensor-assay potency score (higher = more potent)", "setting": "SCGB1D4", "result": -0.48}]}, {"sequence": "TTGAGTTGTCTGAAACAGCTGA", "values": [{"measurement": "sensor-assay potency score (higher = more potent)", "setting": "SCAF4", "result": 0.384}]}, {"sequence": "TTCTTATAGATTGTCTTTCTTT", "values": [{"measurement": "sensor-assay potency score (higher = more potent)", "setting": "SCG3", "result": -0.774}]}, {"sequence": "TTGAGTGTAATTCTCCTTGGGA", "values": [{"measurement": "sensor-assay potency score (higher = more potent)", "setting": "SCAPER", "result": 0.0508}]}, {"sequence": "TTAACAATTCTTCTACACGGGC", "values": [{"measurement": "sensor-assay potency score (higher = more potent)", "setting": "SCAPER", "result": -0.521}]}, {"sequence": "TAAACATTGATTGCATTGCAGA", "values": [{"measurement": "sensor-assay potency score (higher = more potent)", "setting": "SCAPER", "result": -1.19}]}, {"sequence": "TTACACTTTTTGATGAACTTTT", "values": [{"measurement": "sensor-assay potency score (higher = more potent)", "setting": "SCAF4", "result": -0.768}]}, {"sequence": "TTAGTGATGAGAATCATCTTGG", "values": [{"measurement": "sensor-assay potency score (higher = more potent)", "setting": "SCAF4", "result": 0.534}]}, {"sequence": "TTATTTTACAGTCCACTGCAGT", "values": [{"measurement": "sensor-assay potency score (higher = more potent)", "setting": "SCAPER", "result": -0.733}]}, {"sequence": "TTGATCTAGCAATTCTTCCTTC", "values": [{"measurement": "sensor-assay potency score (higher = more potent)", "setting": "SCAPER", "result": 0.245}]}, {"sequence": "TTGTCATGTTTCTTCAACCATT", "values": [{"measurement": "sensor-assay potency score (higher = more potent)", "setting": "SCG3", "result": -1.02}]}, {"sequence": "TATTGTTCCATATTTCACCATC", "values": [{"measurement": "sensor-assay potency score (higher = more potent)", "setting": "SCG3", "result": -0.949}]}, {"sequence": "TTCACTTCCAACTTGGCTGCAA", "values": [{"measurement": "sensor-assay potency score (higher = more potent)", "setting": "SCGB1D4", "result": 1.11}]}, {"sequence": "ACTGTCGCCGTCGTCAGGCTGG", "values": [{"measurement": "sensor-assay potency score (higher = more potent)", "setting": "SDHAF1", "result": -1.04}]}, {"sequence": "TCGATGCGCAGCACGTCGGACC", "values": [{"measurement": "sensor-assay potency score (higher = more potent)", "setting": "SDHAF1", "result": -1.24}]}, {"sequence": "TTGTACAGGATGTCCACCTTGA", "values": [{"measurement": "sensor-assay potency score (higher = more potent)", "setting": "SCN4A", "result": 0.539}]}, {"sequence": "TAGTCATTCATTATTATGGTGA", "values": [{"measurement": "sensor-assay potency score (higher = more potent)", "setting": "SEC11C", "result": -0.647}]}, {"sequence": "TTGCAGTTCTTGAACCAGCGAT", "values": [{"measurement": "sensor-assay potency score (higher = more potent)", "setting": "SDR9C7", "result": -0.518}]}, {"sequence": "TGCTCGACAATCTTGAAGCAGG", "values": [{"measurement": "sensor-assay potency score (higher = more potent)", "setting": "SCN4A", "result": -1.33}]}, {"sequence": "TCCTTGGACTGTCGCCGTCGTC", "values": [{"measurement": "sensor-assay potency score (higher = more potent)", "setting": "SDHAF1", "result": -1.69}]}, {"sequence": "TGAACTATTGGAATGTCTCGTC", "values": [{"measurement": "sensor-assay potency score (higher = more potent)", "setting": "SEC11C", "result": 0.149}]}, {"sequence": "AACTTGTCAGTATAGATGCGGA", "values": [{"measurement": "sensor-assay potency score (higher = more potent)", "setting": "SDR9C7", "result": -0.682}]}, {"sequence": "TAACTTGTCAGTATAGATGCGG", "values": [{"measurement": "sensor-assay potency score (higher = more potent)", "setting": "SDR9C7", "result": -0.0735}]}, {"sequence": "TAAAACCTGGTAATAGAGCTGG", "values": [{"measurement": "sensor-assay potency score (higher = more potent)", "setting": "SEC11C", "result": -0.222}]}, {"sequence": "TTGGACTGTCGCCGTCGTCAGG", "values": [{"measurement": "sensor-assay potency score (higher = more potent)", "setting": "SDHAF1", "result": -1.17}]}, {"sequence": "TGGACTGTCGCCGTCGTCAGGC", "values": [{"measurement": "sensor-assay potency score (higher = more potent)", "setting": "SDHAF1", "result": -0.932}]}, {"sequence": "TTAGGATGAAATCTGTCACAGG", "values": [{"measurement": "sensor-assay potency score (higher = more potent)", "setting": "SDR9C7", "result": -0.552}]}, {"sequence": "TTGTAGTCAGCTGTGCTGCAGA", "values": [{"measurement": "sensor-assay potency score (higher = more potent)", "setting": "SCN4A", "result": -0.246}]}, {"sequence": "TAGAGCTCACGCCTTATGCTGT", "values": [{"measurement": "sensor-assay potency score (higher = more potent)", "setting": "SDR9C7", "result": -0.719}]}, {"sequence": "TTGATGACATCTCTGACTCTGG", "values": [{"measurement": "sensor-assay potency score (higher = more potent)", "setting": "SDR9C7", "result": 0.0736}]}, {"sequence": "TGAACTTTGATTACTCTGTGAA", "values": [{"measurement": "sensor-assay potency score (higher = more potent)", "setting": "SEC11C", "result": 0.177}]}, {"sequence": "TTGATGCTTTCGCTCTTGGTGA", "values": [{"measurement": "sensor-assay potency score (higher = more potent)", "setting": "SDR9C7", "result": -1.21}]}, {"sequence": "TGCAGTAGTAGAACTTGCCGGC", "values": [{"measurement": "sensor-assay potency score (higher = more potent)", "setting": "SCN4A", "result": 0.0253}]}]}
